Our source for the growth values is PubChem BioAssay (NCI).

Some test systems named below: SK-MEL-2 melanoma; EKVX NSCLC; SN12C renal; UO-31 renal; TK-10 renal; ACHN renal; CAKI-1 renal; A498 renal; CCRF-CEM leukemia; MOLT-4 leukemia; SR leukemia; RPMI-8226 leukemia; OVCAR-8 ovarian; OVCAR-5 ovarian; OVCAR-4 ovarian; SK-OV-3 ovarian; IGROV1 ovarian; OVCAR-3 ovarian; HS 578T breast; NCI/ADR-RES ovarian.
Common to all, as to experiment: NCI-60 one-dose screen, 48 h (100 = growth as untreated, 0 = no growth, -100 = all killed)
Common to all, as to settings: 10 µM unless noted

About 83,000 compounds went through this panel and 20% of them were active in at least one assay; those are over-represented in the sample as a whole.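 A percent growth of 40 corresponds to 60% growth inhibition; 0 means no net growth; -100 means all cells died. Active threshold: below 10.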 Unmarked numbers belong to inactive results. Calls of active or inactive are those of the source.

With `c1ccc(CCNc2ncnc3[nH]ncc23)cc1`, the growth was 127% with SK-MEL-2 melanoma; 58.3% in the test on EKVX NSCLC; 92.7% in the test on SN12C renal; 62.1% with UO-31 renal; 110% in the test with TK-10 renal; 89.2% in the test with ACHN renal. Moreover, the growth in the test with CAKI-1 renal is 90.4%; in the test with A498 renal it was 104%; with CCRF-CEM leukemia it was 95.1%; in the test on MOLT-4 leukemia it was 124%; in the test on SR leukemia, 107%; in the test with RPMI-8226 leukemia, 67%. Besides, the growth in the test on OVCAR-8 ovarian was 95%; with OVCAR-5 ovarian, 82.5%; in the test on OVCAR-4 ovarian, 81.1%; in the test with SK-OV-3 ovarian, 109%; with IGROV1 ovarian it was 83.5%; in the test on OVCAR-3 ovarian it was 108%. The growth in the test on HS 578T breast is 66.3%; in the test with NCI/ADR-RES ovarian, 97.9%.

Consider `O=C(NCCN1CCOCC1)Nc1ccc(-c2cc3c(Nc4ccc(Oc5cccc(C(F)(F)F)c5)c(Cl)c4)ncnc3s2)cc1`, for which the growth in the test with SK-MEL-2 melanoma was 32%; with EKVX NSCLC it was 20.8%; with SN12C renal, 42.9%; with UO-31 renal, -35.8% (active); in the test with TK-10 renal, 49.8%; with ACHN renal it was 11.8%. In addition, the growth was 8.01% (active) with CAKI-1 renal; 40.3% in the test with A498 renal; 3.33% (active) with CCRF-CEM leukemia; -4.36% (active) with MOLT-4 leukemia; 4.83% (active) with SR leukemia; -14.8% (active) with RPMI-8226 leukemia. The growth in the test on OVCAR-8 ovarian was 41.1%; with OVCAR-5 ovarian, 36.2%; with OVCAR-4 ovarian, 39.2%; in the test with SK-OV-3 ovarian it was 24.5%; with IGROV1 ovarian, 28.3%; in the test with OVCAR-3 ovarian, 41.1%. Besides, the growth with HS 578T breast was -3.09% (active); with NCI/ADR-RES ovarian, 77.2%.

`O=C1/C(=C/c2ccc3c(c2)OCO3)SC(=S)N1CCc1ccc(O)cc1`: the growth is 100% in the test on SK-MEL-2 melanoma; 98.8% in the test on EKVX NSCLC; 92.1% in the test on SN12C renal; 58.8% with UO-31 renal; 81.3% with TK-10 renal; 97.2% with ACHN renal. The growth was 81% in the test with CAKI-1 renal; 111% with A498 renal; 56.7% in the test with CCRF-CEM leukemia; 87.3% in the test on MOLT-4 leukemia; 101% with SR leukemia; 89.8% in the test with RPMI-8226 leukemia. In addition, the growth was 101% in the test on OVCAR-8 ovarian; 111% with OVCAR-5 ovarian; 82.9% in the test on OVCAR-4 ovarian; 104% in the test with SK-OV-3 ovarian; 75.9% in the test on IGROV1 ovarian; 101% in the test with OVCAR-3 ovarian. The results for the growth in the test on HS 578T breast and with NCI/ADR-RES ovarian were 96.7% and 97.4%, respectively.

As for `CSc1ccc(-c2n[nH]nc2-c2cc3ccccc3s2)cc1`, the growth with SK-MEL-2 melanoma is 33%; in the test on EKVX NSCLC it was 73.2%; in the test with SN12C renal, 59.9%; in the test on UO-31 renal, 52.3%; in the test with TK-10 renal, 84.2%; in the test on ACHN renal it was 64.7%. In addition, the growth is 49.1% in the test on CAKI-1 renal; 46.8% in the test on A498 renal; 52.6% in the test on CCRF-CEM leukemia; 10.1% in the test with MOLT-4 leukemia; 24.9% with SR leukemia; 40.1% with RPMI-8226 leukemia. Besides, the growth in the test on OVCAR-8 ovarian is 59.3%; in the test with OVCAR-5 ovarian, 95.3%; in the test with OVCAR-4 ovarian it was 75.8%; in the test on SK-OV-3 ovarian, 52.7%; in the test with IGROV1 ovarian, 46.4%; with OVCAR-3 ovarian, 26.5%. For the same compound, the growth in the test with HS 578T breast was 58.5%; in the test with NCI/ADR-RES ovarian, 22.8%.

Consider `O=C(N(c1ccccc1)c1ccccc1)n1ccc2nc(Cl)nc(Cl)c21`, for which the growth with SK-MEL-2 melanoma is 58.6%; with EKVX NSCLC it was 63.3%; in the test on SN12C renal, 53.8%; in the test with UO-31 renal, 57.1%; in the test on TK-10 renal, 73.7%; in the test on ACHN renal, 65.2%. For the same compound, the growth in the test with CAKI-1 renal is 53.4%; with A498 renal it was 81%; in the test on CCRF-CEM leukemia, 16%; in the test with MOLT-4 leukemia, 37.1%; in the test with SR leukemia it was 54.4%; in the test on RPMI-8226 leukemia, 16.1%. Moreover, the growth in the test on OVCAR-8 ovarian is 63.2%; with OVCAR-5 ovarian, 64.2%; in the test on OVCAR-4 ovarian it was 63.3%; with SK-OV-3 ovarian, 49.7%; with IGROV1 ovarian it was 68.5%; with OVCAR-3 ovarian it was 30%. The values for the growth in the test on HS 578T breast and in the test with NCI/ADR-RES ovarian were 42.2% and 35.8%, respectively.

Take `CN1CCN(CCCOc2cccc3nc(Nc4ccc(Cl)c(F)c4)ccc23)CC1`: the growth in the test with SK-MEL-2 melanoma is 83.7%; in the test with EKVX NSCLC, 61.7%; in the test with SN12C renal, 63.7%; in the test with UO-31 renal, 22.5%; in the test with TK-10 renal, 88.4%; with ACHN renal, 10.5%. In addition, the growth was 56.2% with CAKI-1 renal; 55.4% with A498 renal; 19.3% in the test on CCRF-CEM leukemia; -22% (active) in the test on MOLT-4 leukemia; -16% (active) in the test with SR leukemia; 23.9% in the test on RPMI-8226 leukemia. In addition, the growth was 85% in the test with OVCAR-8 ovarian; 58.6% with OVCAR-5 ovarian; 65.4% in the test with OVCAR-4 ovarian; 82.7% with SK-OV-3 ovarian; 65.7% with IGROV1 ovarian; 69.9% in the test with OVCAR-3 ovarian. Also, the results for the growth in the test with HS 578T breast and in the test with NCI/ADR-RES ovarian were 52.7% and 49.7%, respectively.

With `O=C1OC(c2ccccc2)C(O)=C1c1ccccc1` (stereo not given), the growth was 117% in the test on SK-MEL-2 melanoma; 104% with EKVX NSCLC; 98.9% with SN12C renal; 79.7% in the test with UO-31 renal; 110% in the test with TK-10 renal; 103% in the test on ACHN renal. In addition, the growth in the test on CAKI-1 renal is 95%; in the test on A498 renal, 100%; with CCRF-CEM leukemia it was 89.7%; in the test on MOLT-4 leukemia, 90.1%; in the test with SR leukemia, 109%; in the test with RPMI-8226 leukemia it was 96.5%. Further, the growth is 100% in the test with OVCAR-8 ovarian; 99.2% in the test on OVCAR-5 ovarian; 121% in the test on OVCAR-4 ovarian; 115% in the test with SK-OV-3 ovarian; 111% in the test with IGROV1 ovarian; 102% with OVCAR-3 ovarian. The figures for the growth with HS 578T breast and with NCI/ADR-RES ovarian were 110% and 116%, respectively.
